Screens (PubChem BioAssay)
Only some compounds are listed: those with a hit (about 21% of all), similar ones and a draw of the others.
Shiga inhibitor = Shiga toxin inhibition. Vero cells, Shiga toxin protein synthesis inhibition reporter. inhibition, % at 38.7 µM. actives 9.2% (n = 290,000). AID 2315; in the data active means inhibition mostly above about 28%, no sharp cut-off; inactive means mostly below about 43%
Cycloheximide cs = counter-screen hit for Shiga toxin inhibitors, cycloheximide; cell reporter, cycloheximide protein synthesis inhibition counterscreen; max response, %; actives 12% (n = 300,000); AID 2314; in the data active means max response mostly above about 13%, no sharp cut-off; inactive means mostly below about 14%; further: read at 38.3 µM for the half of the compounds with a filed dose
Pf growth 96h = P. falciparum growth inhibition at 96 hours. AID 504834. Potency, µM (series often up to 28.7 µM), usual class: inhibitors. actives 6.9% (n = 320,000). P. falciparum luciferase reporter growth, 96 h
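Luminescence readout: decreased luciferase signal marks inhibited growth of reporter-expressing P. falciparum in infected red cells (2% hematocrit, 0.05% parasitemia final), exposed to compound two generations (96 h, 37 C, 5% CO2).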
Pf growth 48h = inhibits P. falciparum growth in the first generation, 48 h | Potency, µM (highest dose often 28.7 µM), most hits filed as inhibitors | actives 5.9% (n = 310,000) | P. falciparum luciferase growth in erythrocytes, 48 h
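Cell-based growth assay: transgenic P. falciparum expressing firefly luciferase, cultured in red cells within RPMI 1640 containing 0.5% w/v Albumax, 24 mM bicarbonate and gentamycin. A drop in luciferase activity indicates inhibition.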
Each line names hits and unclear results; the compound was inactive in the other large screens; ! = a repeat was not active. Unless noted, the call rests on the fitted dose curve; in most records, active means well fitted inhibition curve with a large enough effect; inconclusive means small, poorly fitted or top-dose-only effect, or another doubt; inactive means no such curve, though single readings can be large or run the other way.

Cc1[nH][nH]c(=O)c1C	none (no result: Shiga inhibitor, Cycloheximide cs)
CC(C)OCCCNC(=O)c1ccc(NC(=O)C2CCCO2)cc1 (stereo not drawn)	Pf growth 96h inconclusive
COc1ccc(C(=O)CSc2n[nH]c(C)n2)cc1[N+](=O)[O-]	none
COc1ccc(C(=O)N/N=C/c2ccc(OC)c(COc3ccc(F)cc3)c2)cc1	Pf growth 96h inconclusive, Pf growth 48h inconclusive
O=C(NC1CCCCC1)C(c1cccnc1)N(C(=O)CCl)c1cccc(Cl)c1 (stereo not drawn)	Pf growth 96h inconclusive, Pf growth 48h inconclusive
O=C(NNC(=O)c1cnccn1)c1ccc(Cl)cc1	Cycloheximide cs 22, Pf growth 96h inconclusive, Pf growth 48h inconclusive
N#C/C(=C(/O)c1ccc(F)cc1)c1nc2ccccc2s1	Cycloheximide cs 20
CNc1nc(N)c(C(=O)Nc2cc(C)on2)s1	Shiga inhibitor 88, Cycloheximide cs 30
CC(C)C(=O)c1cn(CC(=O)NCc2ccco2)c2ccccc12	Shiga inhibitor 57.5, Cycloheximide cs 29.7, Pf growth 96h inconclusive
CCOC(=O)[C@H]1[C@H]2COc3cc(OC)ccc3[C@@H]2N2C(=O)CN(Cc3ccc(OC)cc3)C(=O)[C@@]12C	Pf growth 96h inconclusive, Pf growth 48h 12µM (no result: Shiga inhibitor, Cycloheximide cs)
O=C1S/C(=C/c2ccc(N3CCOCC3)o2)C(=O)N1Cc1c(F)cccc1Cl	none (no result: Pf growth 96h)
CC(C)CC1Nc2ccc(C(=O)NCCCN3CCCCC3C)cc2NC1=O (stereo not drawn)	none
O=C(COC(=O)[C@@H]1CCCN1S(=O)(=O)c1ccccc1F)Nc1ccc(OC(F)F)cc1	none
O=C1CCCC2=C1C(c1ccccc1O)C1=C(CCCC1=O)O2	Pf growth 96h 8.3µM (no result: Pf growth 48h)
S=C(Nc1ccccc1)N1CCOCCOCCN(C(=S)Nc2ccccc2)CCOCCOCC1	Pf growth 96h inconclusive, Pf growth 48h inconclusive
O=C(NC1CCCCCCC1)c1ccc(Br)o1	Shiga inhibitor 84, Cycloheximide cs 25
Cc1ccccc1C(=O)O/N=C(\N)c1ccncc1	Shiga inhibitor 53.2, Cycloheximide cs 61.3, Pf growth 96h inconclusive
O=C(CSc1nnc([C@@H]2CCCN2)o1)c1ccc(Cl)cc1	Shiga inhibitor 102.4, Cycloheximide cs 21.9
Cc1c(Cl)cccc1Nc1ccccc1C(=O)O	Pf growth 96h 13µM!, Pf growth 48h inconclusive
CCOc1ccc(NC(=O)C(C)Sc2nnc(C)n2C)cc1 (stereo not drawn)	Pf growth 96h 13µM
O=C(Oc1cc(-c2ccccc2)no1)c1cccc(C(F)(F)F)c1	none (no result: Pf growth 48h)
Cc1ccc(C(C)(O)CS(=O)(=O)Cc2ccccc2)cc1 (stereo not drawn)	Cycloheximide cs 16
Cc1ccc2nc(NCCNC(=O)c3ccccc3)c(C#N)cc2c1	Pf growth 96h inconclusive (no result: Shiga inhibitor)
CC(=O)Nc1ccc(NC(=O)C(C)OC(=O)CNS(=O)(=O)/C=C/c2ccc(C)cc2)cc1 (stereo not drawn)	none (no result: Shiga inhibitor, Cycloheximide cs)
CCCC(C(=O)NC1CCCC1)N(CC1CCCO1)C(=O)CNS(=O)(=O)c1ccccc1 (stereo not drawn)	none
COc1ccc(NC(=O)C(NC(=O)c2ccc(C)cc2)c2ccccc2)cc1 (stereo not drawn)	Shiga inhibitor 49, Cycloheximide cs 25, Pf growth 96h inconclusive, Pf growth 48h inconclusive
CCOC(=O)C1CCCN(C2=NC(=O)/C(=C/c3ccc(N(C)C)cc3)S2)C1 (stereo not drawn)	Shiga inhibitor 33, Cycloheximide cs 26, Pf growth 48h 6.6µM
Cc1cc(OCC(O)CN2CCCC2)cc(C)c1Cl (stereo not drawn)	none
N#C[C@@H]1[C@@H]2C(=O)N(c3ccc4c(c3)OCCO4)C(=O)[C@@H]2C2c3ccccc3C=CN21 (stereo partly drawn)	Shiga inhibitor 29.7, Pf growth 48h inconclusive
CCCCCCC(C)n1[nH]c(=O)c2c(C)cc(C)nc21 (stereo not drawn)	none
Nc1n[nH]c(N)c1N=Nc1ccc2c(c1)OCO2	Shiga inhibitor 97, Cycloheximide cs 36
COCCN=C1NN=C(c2cc(C)n(CC3CCCO3)c2C)CS1 (stereo not drawn)	Pf growth 96h 9.3µM, Pf growth 48h inconclusive
CC[N+]1=CN(c2ccccc2)C(C)=CC1(C)C	Pf growth 96h 4.1µM, Pf growth 48h inconclusive
CC1CCN(Cc2nnnn2CCCC(=O)N(C)C(C)c2ccccn2)CC1 (stereo not drawn)	none
Cc1cc(-c2ccccc2)n(-c2ccc(C(N)=O)cc2)n1	Pf growth 96h inconclusive
CN1[C@@H]2CC[C@H]1CC(OC(=O)c1c[nH]c3ccccc13)C2 (stereo partly drawn)	none (no result: Pf growth 96h, Pf growth 48h)
Cc1ccccc1NC(=O)Nc1ccc2c(c1)CCC2	Shiga inhibitor 104, Cycloheximide cs 28
Cc1ccc(C(=O)NC2CCN(CC(=O)NC3CCC(C)CC3)CC2)cc1 (stereo not drawn)	Pf growth 48h inconclusive
CCc1nc(=O)c(-c2ccccc2)c(C)n1-c1ccccc1	none
O=C(CN1CCOCC1)Nc1ccc2c(c1)CCC2	Cycloheximide cs 17
COc1ccc(Cl)cc1NC(=O)CSc1nnc(Cc2ccc(C)cc2)c(=O)[nH]1	none (no result: Shiga inhibitor, Cycloheximide cs)
COC(=O)c1c(C)[nH]c(C(=O)OCc2ccc(F)cc2)c1C	Shiga inhibitor 134, Cycloheximide cs 78
O=C(Nc1ccc(F)cc1F)N1CCCCCC1	Cycloheximide cs 27
CC1CN/C(=C\C(=O)c2ccccc2)C(=O)N1 (stereo not drawn)	Cycloheximide cs 44
CCOC(=O)C1CCN(CC(=O)N(CC(C)C)c2c(N)n(CC(C)C)c(=O)[nH]c2=O)CC1	none
CCCc1c(OCCCCc2nn[nH]n2)ccc(C(C)=O)c1O	Pf growth 96h 11µM!, Pf growth 48h inconclusive
COc1cc(NC(=O)c2cccc3c2C(=O)N(C2CCCCC2)C3)cc(OC)c1OC	Pf growth 96h inconclusive, Pf growth 48h 11.7µM
Cc1ccc(-c2nc(CSCC(=O)NCC3CCCO3)c(C)o2)cc1 (stereo not drawn)	Pf growth 96h inconclusive
O=c1[nH][nH]c2cc(=O)n(-c3ccc(Cl)cc3)nc12	none
COC(=O)c1cc(=O)n(CCc2ccc(OC)c(OC)c2)c(=Nc2ccc(F)c(Cl)c2)s1	Pf growth 96h inconclusive (no result: Pf growth 48h)
O=C(Nc1ccc(Cl)cc1)N1CCN(c2ncccn2)CC1	Cycloheximide cs 20, Pf growth 96h inconclusive, Pf growth 48h inconclusive
COc1ccc(CC(=O)Nc2ccc(-c3noc(-c4ccccc4OC)n3)cc2)cc1	Cycloheximide cs 27, Pf growth 96h inconclusive (no result: Pf growth 48h)
COc1ccc(CCNC(=O)C2CCN(S(=O)(=O)c3cccc4cccnc34)CC2)cc1OC	Pf growth 96h 16.5µM
COc1ccc2cc(-c3cc(C(=O)OCC(=O)Nc4c(C)n(C)n(-c5ccccc5)c4=O)c4ccccc4n3)ccc2c1	Shiga inhibitor 53, Cycloheximide cs 31
CCCOc1ncnc2c1[nH]c1ccc(C)cc12	Shiga inhibitor 108, Cycloheximide cs 45
COc1ccc(-c2csc(N(CCc3ccc(OC)c(OC)c3)C(=O)COc3ccccc3)n2)cc1	Pf growth 48h 10µM
COc1ccc(NC(=O)Nc2cccc(C(F)(F)F)c2)cn1	Pf growth 96h inconclusive, Pf growth 48h 13.1µM
CC(=O)c1c(C)oc2ccc(N(C(C)=O)S(=O)(=O)c3cccc4cccnc34)cc12	Pf growth 96h inconclusive, Pf growth 48h inconclusive
C#CCOCCOCCOCCNc1nc(N2CCN(C(=O)[C@H]([C@@H](C)CC)n3cc([C@@H](N)Cc4ccc(O)cc4)nn3)CC2)nc(N2CCN(C(=O)[C@H]([C@@H](C)CC)n3cc([C@@H](N)CC(C)C)nn3)CC2)n1	Pf growth 96h 1.5µM, Pf growth 48h 1.9µM
COCCN1CN=C(NS(=O)(=O)c2ccc(C)cc2)NC1	none
Cc1ccc(NC(=O)CC2SCCNC2=O)cc1[N+](=O)[O-] (stereo not drawn)	Cycloheximide cs 16
